The record followed here is article PMC12136788.

Where a chain is given by its changes, count along the chain named. In all, about 5,800 sequences were measured (“enrichment r”: median about 0.54, highest 2% from about 16 on). The entries come from a sample that favours the highest values as a whole.

B1: ENSG00000198589:be:win_3051|CDS|ENSG00000198589|bound_else_gene|NA|bound_elsewhere_windowed (ssRNA)
RNA: GGGAGUUCUACAGUCCGACGAUCAGAAAUGAAAGCUGAGCAAGAAAAUCAGGAGUUACCAGAUGAAGGCACUUUGGAAGAAACACUGACAAAUGAGACAAGGAAUGCAGAUGAUUUAGAAGUAUCUUCUGACAUAAUAGAAGCCAACAGAGGAUUGAGCAUCA
B2: chr8:58582127:58582250:+|3pUTR|ENSG00000137575|unk|total|mutant (ssRNA)
RNA: GGGAGUUCUACAGUCCGACGAUCUUCAUAUUACUUCCGUUCUACCGCAUACUUGCAUCUUUAACAUGCUAUCACCGUACAUUCCGAAUGAUUGCCUUUGAUUUUUUUUUUAAAUUCUGUGUGUGUGUGUGUAAAAUGCCAAUUCAACAGAGGAUUGAGCAUCA
B3: chr3:44491765:44499181:-|three_prime_utr|ENSG00000178917|control|control|control (ssRNA)
RNA: GGGAGUUCUACAGUCCGACGAUCACUAAUCACAGUGGAGACCAUACCUACUUGCUUUUCCUUGGGUCACUAAGGUGGGAGAGUAGGUGCAACUUAGUCUGAUCCUUACUUAGUAGGAAAUUGGGGAUUACAUCUGUCAUUAACCAACAGAGGAUUGAGCAUCA
B4: chr11:59152587:59152688:+|CDS|ENSG00000166801|msi1|FALSE|unique (ssRNA)
RNA: GGGAGUUCUACAGUCCGACGAUCAUUGAAAACUUCAAGAAAAAAAUGAAAGUAAAAAAUGGGGAAACAUUAUUUGAAUUGCAUAGAACAACGUUUGGGAAAGUAACAAAAAAUUCUUCUUCGAUUAAAGUAGUGAAACUUCUUCAACAGAGGAUUGAGCAUCA
B5: chr3:98797769:98798349:-|3pUTR|ENSG00000057019|msi1|total|mutant (ssRNA)
RNA: GGGAGUUCUACAGUCCGACGAUCUUGUUUUUGAUACCUCCUGGCAGCUUCCAUGUCACCACUUGUUCAUACCUGCCCAGAGCCCGUUUCCGACAUGGCAAAACCGAAAUCAUCUGUAAUUUAUCCGCUAACAAUGUAAAACCACAACAGAGGAUUGAGCAUCA
B6: chrX:71101288:71101389:+|CDS|ENSG00000184481|unk|FALSE|unique (ssRNA)
RNA: GGGAGUUCUACAGUCCGACGAUCGGAGGCCCUGCUCACCUCUGAUACGCCACCACCCCCUGCUGACGUCCUCAUGACCCAGGUAGAUCCCAUUCUGUCCCAGGCUCCGACUCUUCUGUUGCUGGGGGGGCUUCCUUCCUCCAGCAACAGAGGAUUGAGCAUCA
B7: chr16:57253408:57253449:+|3pUTR|ENSG00000102931|msi1_unk|total|mutant (ssRNA)
RNA: GGGAGUUCUACAGUCCGACGAUCUGUGUGGCCGAUUACUUAUCAGAAAACAUAUAUGUCAUCUCCCGAACGAAGAAAAAGCACCGCCGUUCAAUUCCCAGUGUGUCCCUUUGAUUUUUUUUUUUUAACCGUAAAAAUAAGAAUCAACAGAGGAUUGAGCAUCA
B8: chr22:45843749:45843850:+|3pUTR|ENSG00000130638|msi1|FALSE|unique (ssRNA)
RNA: GGGAGUUCUACAGUCCGACGAUCAAAUUGCAAGUGUUUGAAGAUUUAUAAGUACAAAUUUGGGAACAUACAAAUCUUUUAGGUAGUAGAGUUUAACGUGUAUAAGCUAAAAGUGAAAGUAACUGAGUGUUCUCUUGUUUCUUUCAACAGAGGAUUGAGCAUCA
B9: chrX:71300841:71300885:+|3pUTR|ENSG00000147140|msi1_unk|FALSE|overlapping (ssRNA)
RNA: GGGAGUUCUACAGUCCGACGAUCCCCCAUAUAUUACCCCUUCAUGUCCUAAAGAAGACAUUUUCUCUUAGAGAUUUUCAUUUUAGUGUAUCUUUAAAAAAAAAUCUUGUGUUAACUUGCCUCCAUCUUUUUCUUGGGUGAGGACAACAGAGGAUUGAGCAUCA
B10: ENSG00000139428:stop:overlap|stop_codon|ENSG00000139428|stop_codon|NA|stop_codon (ssRNA)
RNA: GGGAGUUCUACAGUCCGACGAUCUAUUACUAUUCUUAACACUUACCUGUUCCUGGCUACCAUUUCUCCAUGGCGGGCCUGACUAGGUUUGCUCUGGAAUUAGUCACAGAAAAGGGCCAUACAUUUGCCGAAGAGCUUCAGAAACAACAGAGGAUUGAGCAUCA
B11: ENSG00000198589:be:win_9451|3pUTR|ENSG00000198589|bound_else_gene|NA|bound_elsewhere_windowed (ssRNA)
RNA: GGGAGUUCUACAGUCCGACGAUCUUAAACUAUCAUCUCCACCUUCCUUUUGAUUAGCAAUUUGUACUAAGAAACGAAACAAUGUUAUUUGGUGGUGUAUAAUUCUACUUUUCUAGUAGAUUACUGUGUGGAAUUCUGUGAAAACAACAGAGGAUUGAGCAUCA
B12: chr16:57253408:57253449:+|3pUTR|ENSG00000102931|msi1_unk|FALSE|overlapping (ssRNA)
RNA: B7 RNA with C31U, C32A, C65U, C66A, C83U, C84A, C86U, C87A, C128U, C129A
B13: chr6:73594753:73594854:-|3pUTR|ENSG00000119899|unk|FALSE|unique (ssRNA)
RNA: GGGAGUUCUACAGUCCGACGAUCGGUUCACAUACCUGCCUGCUAGUCGGGCAACAUGAAGUAGGACAGUUCUGUUGAUUUUUUAGGGCCAUACUAAAGGGAAUGAGCUGAAACAGACCUCCUGAUACCUUUGCUUAAUUAAACCAACAGAGGAUUGAGCAUCA
B14: chr14:51255895:51255996:+|3pUTR|ENSG00000139921|msi1_unk|FALSE|overlapping (ssRNA)
RNA: GGGAGUUCUACAGUCCGACGAUCGUGAAUCCAUUAGAUUUACAGUAUCGUAAUAUACAAGUUUUCUUUAAAGCCCUCUCCUUUAGAAUUUAAAAUAUUGUACCAUUGAAGAGUUUGGAUGUGUAACUUGUGAUGCCUUAGAAACAACAGAGGAUUGAGCAUCA
B15: chrX:71300841:71300885:+|3pUTR|ENSG00000147140|msi1_unk|total|mutant (ssRNA)
RNA: B9 RNA with U68C, A69C, U83C, A84C
B16: chr5:111496093:111496242:-|3pUTR|ENSG00000164211|unk|FALSE|unique (ssRNA)
RNA: GGGAGUUCUACAGUCCGACGAUCUUUACAUGUAUAGUUAAAUAUUAAAAUUCAUCUCUUGCAGUUCAAUAAAAGCUAUAGUAUAGAUUUUAUUUUUAAGAAGUUUAUAUAAUUCUUUUGUGAACCAAUAUGUAAAACUAGAAUCAACAGAGGAUUGAGCAUCA
B17: chr2:16549458:16552935:-|three_prime_utr|ENSG00000197872|control|control|control (ssRNA)
RNA: GGGAGUUCUACAGUCCGACGAUCUUGCUACUGGAGUCCUUUAACAACAUCUAUAACGAUAAAAAAUUCCUAAUUGUUUGUGGUAGUAUUUUAAUUCUAGAUGUGUUAUCUCUCUGGGAAGUAUAGUUUAUAGAAACACAAAAUCAACAGAGGAUUGAGCAUCA
B18: ENSG00000070961:be:win_3151|CDS|ENSG00000070961|bound_else_gene|NA|bound_elsewhere_windowed (ssRNA)
RNA: GGGAGUUCUACAGUCCGACGAUCACAUUACUCUGGGGCCAGCUUAUUUCAACAAUUCCAACUAGCCGUUUAAAAUUCCUCAAAGAAGCUGGUCAUGGAACACAAAAGGAAGAAAUACCUGAGGAGGAAUUAGCAGAGGAUGUUCAACAGAGGAUUGAGCAUCA

In the experiment the target is MSI1 full-length (mouse, UniProt Q61474 1-362). As to the kind of experiment: nsRBNS (natural sequence RNA bind-n-seq); RBNS binding buffer (assumed for nsRBNS): 25 mM Tris pH 7.5, 150 mM KCl, 3 mM MgCl2, 0.01% Triton X-100, 500 ug/ml BSA, 20 U/ml SUPERase-In, 4 C; UNK is unkempt and MSI1 is Musashi-1; names of the RNAs are library labels; protein concentration not given here; high values mean tight binding.
Chain of MSI1 full-length (Q61474 whole entry): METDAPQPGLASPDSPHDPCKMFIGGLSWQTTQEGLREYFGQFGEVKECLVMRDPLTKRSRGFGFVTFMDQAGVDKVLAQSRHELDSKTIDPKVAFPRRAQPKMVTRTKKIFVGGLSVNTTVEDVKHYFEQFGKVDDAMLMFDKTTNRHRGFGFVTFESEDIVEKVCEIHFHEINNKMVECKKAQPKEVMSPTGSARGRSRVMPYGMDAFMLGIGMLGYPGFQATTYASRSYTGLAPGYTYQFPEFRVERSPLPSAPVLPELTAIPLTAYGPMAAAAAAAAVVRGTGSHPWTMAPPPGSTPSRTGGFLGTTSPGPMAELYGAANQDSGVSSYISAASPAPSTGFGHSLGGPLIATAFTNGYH
Regarding B1, the binding signal was 0.825 enrichment R.

In the case of B2, the binding signal worked out at 0.478 enrichment R.

B3 showed a binding signal of 0.646 enrichment R.

B4 registered a binding signal of 0.574 enrichment R.

The molecule B5 returned a binding signal of 0.808 enrichment R.

Take B6: the binding signal was 0.429 enrichment R.

B7 yielded a binding signal of 0.465 enrichment R.

With B8, the binding signal was 7.75 enrichment R.

B9 gave a binding signal of 16.5 enrichment R.

Turning to B10, the binding signal came out at 18.8 enrichment R.

The molecule B11 gave a binding signal of 1.55 enrichment R.

Molecule B12 yielded a binding signal of 21 enrichment R.

Molecule B13 had a binding signal of 0.746 enrichment R.

With B14, the binding signal came out at 5.27 enrichment R.

Molecule B15 came in with a binding signal of 0.906 enrichment R.

Consider B16, for which the binding signal worked out at 2.64 enrichment R.

As for B17, the binding signal amounted to 25 enrichment R.

As to B18, the binding signal is 0.641 enrichment R.
